# Assay results as given in the supplement of paper PMC13380429.
# System: Vero E6 infected with SARS-CoV-2
# Assay: morphology score (similarity to uninfected cells); higher = more like uninfected cells
# Conditions: 24 h
row,Structure (SMILES),morphology score
1,O=C1OCCN1/N=C/c1ccc([N+](=O)[O-])o1 [furazolidone] (10 µM),0.0225
2,O=C1CC[C@@H](C(=O)N2CSC[C@H]2C(=O)O)N1 [pidotimod] (10 µM),-0.145
3,CC(=O)O[C@H]1Cc2ccccc2N(C(N)=O)c2ccccc21 [eslicarbazepine-acetate] (10 µM),0.137
4,C[C@]1(c2nc3c(C(N)=O)cccc3[nH]2)CCCN1 [veliparib] (10 µM),0.206
5,C[n+]1cccc(C(=O)[O-])c1 [trigonelline] (0.833333 µM),0.0676
6,CN1C(=O)N(c2ccc(C#N)c(C(F)(F)F)c2)C(=O)[C@]1(CO)c1ccccc1 [GLPG0492-R-enantiomer] (10 µM),-0.00354
7,O=C1c2ccccc2CCC1CNCCc1ccc(O)cc1 (configuration not stated) (10 µM),0.0149
8,COc1cc(N2CCC(N3CCN(C)CC3)CC2)ccc1Nc1ncc(Cl)c(Nc2ccccc2S(=O)(=O)C(C)C)n1 (0.833333 µM),0.115
9,CC(NC(C)(C)C)C(=O)c1cccc(Cl)c1 (configuration not stated) [bupropion] (10 µM),0.00981
10,C=CC[N@@+]12CC[C@@]34c5ccccc5N5/C=C6/[C@H]7C[C@H]8[C@@]9(CC[N@@+]8(CC=C)C/C7=C/CO)c7ccccc7N(/C=C(/[C@@H](C[C@@H]31)/C(=C\CO)C2)[C@H]54)[C@@H]69 [alcuronium] (10 µM),-0.108
11,Cc1[nH]c(=O)c(C#N)cc1-c1ccncc1 [milrinone] (10 µM),0.236
12,CN=C(N)NCCC[C@H](N)C(=O)O [L-monomethylarginine] (10 µM),0.197
13,Oc1cc(Cl)ccc1Oc1ccc(Cl)cc1Cl [triclosan] (10 µM),0.237
14,Clc1cccc(Cl)c1CSc1nnc(-c2cnccn2)s1 [yoda-1] (10 µM),0.286
15,CCn1cnc(C(=O)NC)c1C(=O)NC [ethimizol] (10 µM),0.114
16,CN1[C@@H]2CC[C@H]1C[C@@H](OC(=O)C(CO)c1ccccc1)C2 (some centres not stated) (10 µM),-0.21
17,CC(C)(CO)[C@@H](O)C(=O)NCCC(=O)O [pantothenic-acid] (10 µM),0.0324
18,CCCn1c(=O)[nH]c2nc(-c3ccc(S(=O)(=O)O)cc3)[nH]c2c1=O (10 µM),0.179
19,CN(C)CCc1c[nH]c2ccc(C[C@H]3COC(=O)N3)cc12 [zolmitriptan] (10 µM),0.127
20,CN(C)[C@@H]1C(O)=C(C(N)=O)C(=O)[C@@]2(O)C(O)=C3C(=O)c4c(O)ccc(Cl)c4[C@@H](O)[C@H]3C[C@@H]12 [demeclocycline] (10 µM),0.0306
21,CN[C@H](CNC(=O)N1CCC[C@@H]([C@@H](OCCNC(=O)OC)c2cccc(Cl)c2)C1)C[C@H]1CCCOC1 (10 µM),-0.0283
22,CCOC(=O)[C@@H](N)Cc1ccc(-c2cc(O[C@H](c3ccc(Cl)cc3-n3ccc(C)n3)C(F)(F)F)nc(N)n2)cc1 [telotristat-ethyl] (10 µM),0.343
23,CC(=O)/N=c1/sc(S(N)(=O)=O)nn1C [methazolamide] (10 µM),-0.0286
24,CN1CCC(c2c[nH]c3ccc(O)cc23)CC1 (10 µM),0.214
25,CC1=CC(=O)c2ccccc2C1=O [menadione] (10 µM),0.144
26,CCC(=O)N[C@@H]1Cc2ccccc2[C@H](c2ccccc2)C1 (10 µM),-0.0816
27,CCCCCCCN(CC)CCC[C@@H](O)c1ccc(NS(C)(=O)=O)cc1 (racemic) [ibutilide] (10 µM),0.189

# System: Vero E6 infected with SARS-CoV-2
# Assay: SARS-CoV-2 infection rate relative to infected DMSO; higher = more infection, active = 60 or less
# Conditions: 24 h
row,Structure (SMILES),SARS-CoV-2 infection rate
1,CCCCCn1cc(C(=O)NC23CC4CC(CC(C4)C2)C3)c(=O)c2cc(-c3ccccc3)ccc21 (10 µM),107% (inactive)
2,O=C(NNc1nc2cc(F)ccc2n2cccc12)c1cnccn1 (10 µM),105% (inactive)
3,CCOC(=O)C1=C(COCCN)NC(C)=C(C(=O)OC)C1c1ccccc1Cl (configuration not stated) [amlodipine] (10 µM),47% (active)
4,CCCN(C/C=C/I)[C@H]1CCc2ccc(O)cc2C1 [7-hydroxy-PIPAT] (10 µM),118% (inactive)
5,CCN(CC)CCN[C@@H](C(=O)OCCC(C)C)c1ccccc1 [camylofine-chlorhydrate] (10 µM),98% (inactive)
6,Cc1oc(-c2ccccc2)nc1CCC(=O)c1ccc(CC2SC(=O)NC2=O)cc1 (configuration not stated) [darglitazone] (10 µM),98.5% (inactive)
7,COc1ccc(Cc2cnc(N)nc2N)cc1OC [diaveridine] (10 µM),101% (inactive)
8,Nc1nc(N)c2nc(-c3ccccc3)c(N)nc2n1 [triamterene] (0.833333 µM),118% (inactive)
9,CCN1C(=O)NC(c2ccccc2)C1=O (configuration not stated) [ethotoin] (10 µM),97% (inactive)
10,CC(=O)[C@@]12O[C@](C)(c3ccccc3)O[C@@H]1C[C@H]1[C@@H]3CCC4=CC(=O)CC[C@]4(C)[C@H]3CC[C@@]12C [algestone-acetophenide] (10 µM),88.5% (inactive)
11,CC(O)(CS(=O)(=O)c1ccc(F)cc1)C(=O)Nc1ccc(C#N)c(C(F)(F)F)c1 (configuration not stated) [bicalutamide] (10 µM),114% (inactive)
12,CCCN1CCCC[C@H]1C(=O)Nc1c(C)cccc1C [ropivacaine] (10 µM),104% (inactive)
13,CN1CC[C@@]2(C)c3cc(O)ccc3N(C)[C@@H]12 [eseroline-(-)] (10 µM),97% (inactive)
14,O=C1OCCN1/N=C/c1ccc([N+](=O)[O-])o1 [furazolidone] (10 µM),102% (inactive)
15,O=C1CC[C@@H](C(=O)N2CSC[C@H]2C(=O)O)N1 [pidotimod] (10 µM),116% (inactive)
16,CC(=O)O[C@H]1Cc2ccccc2N(C(N)=O)c2ccccc21 [eslicarbazepine-acetate] (10 µM),106% (inactive)
17,C[C@]1(c2nc3c(C(N)=O)cccc3[nH]2)CCCN1 [veliparib] (10 µM),109% (inactive)
18,C[n+]1cccc(C(=O)[O-])c1 [trigonelline] (0.833333 µM),108% (inactive)
19,CN1C(=O)N(c2ccc(C#N)c(C(F)(F)F)c2)C(=O)[C@]1(CO)c1ccccc1 [GLPG0492-R-enantiomer] (10 µM),104% (inactive)
20,O=C1c2ccccc2CCC1CNCCc1ccc(O)cc1 (configuration not stated) (10 µM),106% (inactive)

row,Structure (SMILES),SARS-CoV-2 infection rate
1,COc1cc(N2CCC(N3CCN(C)CC3)CC2)ccc1Nc1ncc(Cl)c(Nc2ccccc2S(=O)(=O)C(C)C)n1 (0.833333 µM),102% (inactive)
2,CC(NC(C)(C)C)C(=O)c1cccc(Cl)c1 (configuration not stated) [bupropion] (10 µM),96.5% (inactive)
3,C=CC[N@@+]12CC[C@@]34c5ccccc5N5/C=C6/[C@H]7C[C@H]8[C@@]9(CC[N@@+]8(CC=C)C/C7=C/CO)c7ccccc7N(/C=C(/[C@@H](C[C@@H]31)/C(=C\CO)C2)[C@H]54)[C@@H]69 [alcuronium] (10 µM),114% (inactive)
4,Cc1[nH]c(=O)c(C#N)cc1-c1ccncc1 [milrinone] (10 µM),93.5% (inactive)
5,CN=C(N)NCCC[C@H](N)C(=O)O [L-monomethylarginine] (10 µM),97% (inactive)
6,Oc1cc(Cl)ccc1Oc1ccc(Cl)cc1Cl [triclosan] (10 µM),95% (inactive)
7,Clc1cccc(Cl)c1CSc1nnc(-c2cnccn2)s1 [yoda-1] (10 µM),89% (inactive)
8,CCn1cnc(C(=O)NC)c1C(=O)NC [ethimizol] (10 µM),96.5% (inactive)
9,CN1[C@@H]2CC[C@H]1C[C@@H](OC(=O)C(CO)c1ccccc1)C2 (some centres not stated) (10 µM),106% (inactive)
10,CC(C)(CO)[C@@H](O)C(=O)NCCC(=O)O [pantothenic-acid] (10 µM),110% (inactive)
11,CCCn1c(=O)[nH]c2nc(-c3ccc(S(=O)(=O)O)cc3)[nH]c2c1=O (10 µM),105% (inactive)
12,CN(C)CCc1c[nH]c2ccc(C[C@H]3COC(=O)N3)cc12 [zolmitriptan] (10 µM),92.5% (inactive)
13,CN(C)[C@@H]1C(O)=C(C(N)=O)C(=O)[C@@]2(O)C(O)=C3C(=O)c4c(O)ccc(Cl)c4[C@@H](O)[C@H]3C[C@@H]12 [demeclocycline] (10 µM),96% (inactive)
14,CN[C@H](CNC(=O)N1CCC[C@@H]([C@@H](OCCNC(=O)OC)c2cccc(Cl)c2)C1)C[C@H]1CCCOC1 (10 µM),105% (inactive)
15,CCOC(=O)[C@@H](N)Cc1ccc(-c2cc(O[C@H](c3ccc(Cl)cc3-n3ccc(C)n3)C(F)(F)F)nc(N)n2)cc1 [telotristat-ethyl] (10 µM),95.5% (inactive)
16,CC(=O)/N=c1/sc(S(N)(=O)=O)nn1C [methazolamide] (10 µM),105% (inactive)
17,CN1CCC(c2c[nH]c3ccc(O)cc23)CC1 (10 µM),101% (inactive)
18,CC1=CC(=O)c2ccccc2C1=O [menadione] (10 µM),91% (inactive)
19,CCC(=O)N[C@@H]1Cc2ccccc2[C@H](c2ccccc2)C1 (10 µM),110% (inactive)
20,CCCCCCCN(CC)CCC[C@@H](O)c1ccc(NS(C)(=O)=O)cc1 (racemic) [ibutilide] (10 µM),107% (inactive)
